Only a sample is shown.
aSyn UTR act = Activators via SNCA 5'UTR binding, MLPCN. alpha-synuclein 5'UTR reporter, activators screen. activity score, % (tested at 7.5 µM), hits read low. actives 7.1% (n = 300,000). AID 1814, 2009; in the data active means activity score below about -60%
A number is an active result; . = inactive.

SMILES	aSyn UTR act
CC(C)c1ccc(NC(=O)N2CCOCC2)cc1	-107.4
Cc1cc(C(=O)COC(=O)c2ccc(Br)o2)c(C)n1C	-112
COc1ccc(C2=CC(c3ccc(F)cc3)n3nnnc3N2)cc1 (configuration not stated)	-130.2
Cc1nc(C)c(-c2ccc(SCc3ccccc3F)nn2)s1	-151
O=c1c2[nH]c3ccc(F)cc3c2ncn1CCC1=CCCCC1	-121
CCOC(=O)/C=C(\C)N1N=C(c2ccccc2)CC1c1ccccc1 (configuration not stated)	-187
COc1ccc(NC(=O)c2scc(S(=O)(=O)C(C)C)c2N)cc1	-193
Cn1nc(-c2ccccc2)nc1-c1ccccc1	-65.5
Cc1ccc(C(=O)Nn2cnc3ccccc3c2=O)cc1C	-115
Cc1ccc(C(=O)CNc2ccc(Br)cc2)cc1	-71.4
CN(C)c1ccc(CNc2ncc(Br)cc2Br)cc1	-98
Cc1cccn2c(=O)c3cc(C(=O)N4COCC4(C)C)sc3nc12	-97
CCOc1ccc(NC(=O)c2cccs2)c([N+](=O)[O-])c1	-219
Cn1c2ccccc2c(=O)c2ccc(-c3ccc4c(c3)OCO4)cc21	-145
CC1CCN(C(=O)COC(=O)c2n[nH]c3ccccc23)CC1	-144
O=C(Nc1sc2c(c1C(=O)O)CCCCC2)c1cccs1	-80
Cc1cc(C(=O)NC2Cc3ccccc3C2)c(C)o1	-137
c1ccc2nc3c(nc2c1)OCC1CCCCN31 (configuration not stated)	-91
O=C(CSc1cccs1)NCCc1ccccc1	-63.5
CCOc1ccccc1OCCCOc1ccc(C)cc1Cl	-111.3
O=C(O)CCCN1C(=O)/C(=C\c2ccc(-c3nc4ccccc4s3)o2)SC1=S	-83
Cc1ncoc1C(=O)Nc1ccc2c(c1)OCCO2	-63
O=C(O)c1cc(N/N=C/c2cccc3ccccc23)ccc1Cl	-131.3
COc1ccc(-c2csc(N3CCOCC3)n2)cc1OC	-80
Cc1ccc(NCC(=O)c2ccc([N+](=O)[O-])cc2)cc1	-114.8
SMILES	aSyn UTR act
COC(=O)N/N=C/c1ccc(-c2cc(Cl)cc(Cl)c2)o1	.
COc1ccc(C(=O)/C(=C\c2sccc2C)c2nc3ccccc3o2)cc1	-68
Cc1ccccc1Nc1nnc(SCC2CCCCO2)s1 (configuration not stated)	-85
O=C(CN1CCCCC1)Nc1scc2c1c(=O)oc1ccccc12	-134
C/C(=N\NC(=O)c1ccccc1F)c1ccc(C#N)cc1	-63.5
COc1ccc2c(c1)O/C(=C\c1sccc1C)C2=O	-197.8
Cc1sc(NC(=O)c2cccs2)nc1-c1ccccc1	-199
COc1ccc(/C=C2\SC(=O)N(CCC(=O)Nc3ccccc3)C2=O)cc1OC	.
CCCCCOc1ccc(CN2CCOCC2)cc1Cl	-154
COC(=O)c1sc(-c2ccc(Cl)cc2)cc1N	-101.1
Brc1ccc(-c2csc(N3CCOCC3)n2)cc1	-132
O=C(Nc1cccc(Cl)c1)OCc1cncs1	-80
C/C(=N\NC(=O)c1ccn(C)n1)c1cccc(NC(=O)c2ccc(C)s2)c1	-100.9
O=c1c2ccccc2sc2ccc(NCCCN3CCOCC3)cc12	-158.4
CC(C)NC(=S)NC(=O)/C=C/c1ccc(F)cc1	-64
Cc1ccc(C(=O)O/N=C/c2c(N3CCOCC3)n(C)c3ccccc23)cc1	.
CCOC(=O)c1c(NC(=O)CSc2nc3ccccc3[nH]2)sc2c1CC(C)(C)NC2(C)C	-100.9
COc1ccc(NC(=O)c2cnc(SC)nc2)cc1	-124
O=C(c1cc(-c2ccc(Cl)cc2Cl)on1)N1CCOCC1	.
Cc1ccc(N2C(=O)c3cccc4c([N+](=O)[O-])ccc(c34)C2=O)c2cccnc12	.
COc1ccc(C(=O)N[C@H](C(=O)Nc2nc3ccccc3[nH]2)C(C)C)cc1	.
O=S1(=O)CCN2C=C(Br)C=C(Br)C2=N1	-71.9
COc1ccc2c(c1OC)c(=O)n1c3ccc(OC(C)C(=O)NCCN4CCOCC4)cc3c3ccnc2c31 (configuration not stated)	-65
Cc1cccc(C(=O)Nc2sc(-c3ccccc3)cc2C(=O)O)c1	-180.4
CCOc1ccc(Nc2cc(C)nc(-n3nc(C)cc3C)n2)cc1	.
SMILES	aSyn UTR act
COc1ccc(-c2ccc(/C=C3/C(=N)N4C=CSC4=NC3=O)o2)c([N+](=O)[O-])c1	-116.4
CC(C)c1nnc(NC(=O)c2ccc3c(c2)OCO3)s1	.
CC(C)(C)c1cc(C(=O)NCCN2CCCC2)cc(C(C)(C)C)c1	-82
COc1ccc(C(=O)NC2=Nc3ccccc3N=C(C)C2c2ccccc2)cc1 (configuration not stated)	-228
Fc1ccc(-c2nnn(Cc3ccc(F)cc3Cl)n2)cc1	-71
O=C(NC(=S)NNC(=O)c1cnccn1)c1ccc(Cl)cc1	.
CC(C)c1cccc(C(C)C)c1NC(=O)CCl	-76
COc1ccc(C(=O)NCCSC2CCCCC2)cc1	-159
Cc1ccccc1NC(=O)c1csc2c1CCCC2	-67
COc1cc(/C=N/NC(=O)c2cc(-c3ccccc3)sc2N)cc(OC)c1OC	-70.0
C/C(CC(C)(C)C1CCCCC1)=N\NC(N)=S	-76.3
CCOc1ccc(N2Cc3ncccc3C2=O)cc1	-103
O=c1[nH]c(-c2ccccn2)nc2sc(-c3ccccc3)cc12	-91
CN(C)c1ccc(/C=N/N2CCN(c3ccccn3)CC2)cc1	-125.8
COC(=O)c1c(NC(=O)c2ccc(Br)s2)sc2c1CCC2	-92
C/C(=N\NC(=O)c1c(Cl)cnn1C)c1cccc(NC(=O)COc2ccccc2)c1	-87.8
O=C(CSc1nnc(-c2ccccc2Cl)o1)N1CCCC1	-68
Cc1ccc(-c2cc(C(=O)NCc3ccccn3)c3ccccc3n2)cc1C	-123.9
O=C(N/N=C/c1c[nH]c2ccccc12)C1COc2ccccc2O1 (configuration not stated)	.
CCOC(=O)c1ccc(NC(=O)Nc2ccon2)cc1	.
CC(=O)Nc1ccc2nc(-c3ccc(Br)o3)[nH]c2c1	-127.2
CCCc1ccc2oc(C(=O)N3CCC(COC)C3)c(C)c2c1 (configuration not stated)	-113
COc1cc(OC)cc(C(=O)NCC(=O)Nc2ccc(-c3ccccc3)cc2)c1	-195
O=C(CSc1nnc(-c2ccccc2O)o1)N1CCOCC1	-69
COc1ccc(NC(=O)c2ccc(C)cc2)c(OC)c1	-189
SMILES	aSyn UTR act
O=[N+]([O-])c1ccc(N/N=C2\CC3CC=CC23)cc1 (configuration not stated)	-100
Cc1cccc(-c2nc(C#N)c(N3CCCCC3)o2)c1	-187
CCn1c(SCC(=O)N=Nc2c(O)[nH]c3ccccc23)nc2ccccc21	-79
Cn1c2ccccc2c2cc(C(=O)N3CCN(CCO)CC3)sc21	-86
CCN(CCn1cccn1)C(=O)CCc1nnc(C2(c3ccc(Cl)cc3)CCC2)o1	-86
O=C(NC(=S)Nc1cnc2ccccc2c1)c1ccccc1	-171.1
Cc1cc(C)nc(NC(=O)/C=C/c2ccccc2Cl)n1	-161
Cc1cc(Cl)ccc1Nc1ncccc1C(N)=O	-154.4
COc1ccc(OCc2cc(C(=O)N(Cc3nccn3C)C(C)C)no2)c2ccccc12	-70
COc1ccc(-c2nnc(N(C)C(=O)c3ccno3)s2)cc1	-138
Cc1csc(SCC(=O)Nc2nc(-c3ccccc3)cs2)n1	-80.3
O=C(NC(=S)NNC(=O)c1ccccc1O)c1ccco1	-99
c1ccc(-c2nnc(-c3ccncc3)nc2-c2ccccc2)cc1	-105.1
COc1ccc2c(c1)Cc1sc(NC(=O)c3ccco3)nc1-2	-264.7
CCc1nnc(NC(=O)c2cc(-c3ccccc3)nn2-c2ccccc2)s1	-165
O=C(NC(=S)Nc1ccc(N2CCOCC2)cc1)c1ccccc1	-148
COCCCNC(=S)Nc1ccc(C)cc1[N+](=O)[O-]	-75
Cc1coc(C)c1C(=O)Nc1ccc2ccccc2c1	-162.1
CC(C)Sc1nnc(NC(=O)c2ccc3c(c2)OCO3)s1	-118
O=C(CSc1ccccc1)NCCc1ccccc1	-61.6
COC(=O)c1ccc(COc2ccc(CNCc3ccc(Cl)cc3)cc2)cc1	-92
Cc1ccc(NC(=O)Nc2cnc3ccccc3c2)cc1	-144.3

Bioassay records (PubChem)
